# Sampled rows, rich in hits. Any-hit rate of the full collection: about 19%.
# Giardia kill = kills Giardia lamblia | Giardia lamblia trophozoite viability | AID 540267 | actives 0.15% (n = 340,000) | activity change, % at 7.66 µM, hits read low; in the data active means activity change below about -80%; inconclusive means between about -30% and that limit;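 further: parasites exposed to compound for two days anaerobically before the ATP read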
#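 Luminescent ATP signal served as the viability read-out, measured 15-30 min after adding ATP detection reagent to trophozoites that had been incubated with compounds for 48 hrs at 37 deg C anaerobically at 100 cells/well.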
# DT40 TDP1 CPT = growth inhibition of DT40 Tdp1-/-;hTDP1 cells with camptothecin (screen for TDP1 inhibitors) | chicken DT40 Tdp1-/-;hTDP1 cells + 20 nM CPT, ATP luminescence, 48 h | Potency, µM (titrated, usually from 46.2 µM), inactives show at the highest dose activity change, negative = growth inhibition, usual class: inhibitors | actives 12% (n = 420,000); further: potency means the concentration at half of the fitted maximal effect; nearly all actives have a fitted effect of over 55% in size
#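 Cell growth measured by CellTiter-Glo luminescence after a minimum 48 h, 37 C compound exposure with 20 nM CPT in Tdp1-knockout DT40 cells stably expressing hTDP1, seeded 400/well; qHTS titration format.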
# ELG1 DNA repair = blocks ELG1-dependent DNA repair in HEK293T cells. HEK293T ELG1-luciferase reporter, luminescence, 16 h; DNA damage induced by 5-fluorouridine. Potency, µM (titrated, usually from 46.1 µM), for the others: at the top dose activity change, negative = inhibition, hits mostly inhibitors. actives 2.3% (n = 330,000); further: potency means the concentration at half of the fitted maximal effect; nearly all actives have a fitted effect of over 55% in size
#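 HEK293T cells expressing luciferase-tagged ELG1 (2,000/well) received 5-Fluorouridine plus compound or DMSO for 16 hr at 37 °C. Luciferase was read by ONE-Glo luminescence after 30 min at room temperature.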
# IL1B secr inh = blocks inflammasome-driven IL-1 beta release. THP-1 LPS/ATP IL-1B secretion, AlphaLISA, 16 h; hits give low values. activity change, % at 57.5 µM. actives 4.7% (n = 360,000). AID 743279; in the data active means activity change below about -50%; inconclusive means mostly about -30% to -49%
#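 Secreted IL-1B measured by AlphaLISA bead assay after 16 h compound exposure of THP-1 cells; compounds (final up to 57.5 uM) added 1 h before LPS (250 ng/mL) and ATP (1.25 mM) stimulation; lower signal means less secretion.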
# TDP1 block = TDP1 (human) enzyme inhibition. recombinant TDP1, AlphaScreen DNA substrate cleavage. actives 0.28% (n = 350,000). Potency, µM (highest dose often 130 µM), inactives show at the top dose activity change, negative = inhibition, actives largely listed as inhibitors. Q9NUW8; further: potency means the concentration at half of the fitted maximal effect; nearly all actives have a fitted effect of over 40% in size
# Target sequence (Q9NUW8 whole entry, looked up): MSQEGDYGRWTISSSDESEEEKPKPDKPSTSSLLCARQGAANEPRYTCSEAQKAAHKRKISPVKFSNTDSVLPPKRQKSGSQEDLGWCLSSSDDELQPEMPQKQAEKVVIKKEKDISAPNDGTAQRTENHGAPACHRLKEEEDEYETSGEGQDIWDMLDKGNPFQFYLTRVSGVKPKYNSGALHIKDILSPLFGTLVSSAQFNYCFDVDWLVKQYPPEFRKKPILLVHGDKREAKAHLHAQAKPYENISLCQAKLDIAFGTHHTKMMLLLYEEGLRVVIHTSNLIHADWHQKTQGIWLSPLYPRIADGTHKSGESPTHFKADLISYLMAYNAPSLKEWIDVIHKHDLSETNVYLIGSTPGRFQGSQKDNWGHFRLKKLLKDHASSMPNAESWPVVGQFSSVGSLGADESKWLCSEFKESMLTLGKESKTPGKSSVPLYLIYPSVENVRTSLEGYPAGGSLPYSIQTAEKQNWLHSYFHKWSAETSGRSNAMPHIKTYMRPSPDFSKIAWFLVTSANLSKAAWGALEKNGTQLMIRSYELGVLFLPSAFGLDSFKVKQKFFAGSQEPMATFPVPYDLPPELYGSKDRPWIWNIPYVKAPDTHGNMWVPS
#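 Enzyme-compound mixtures sat 15 min at room temperature, followed by a 5 min reaction with 15 nM final substrate and 10 min with AlphaScreen beads. Recombinant human Tdp1 was used at 1 nM final.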
# DT40 TDP1 no CPT = qHTS for Inhibitors of human tyrosyl-DNA phosphodiesterase 1 (TDP1): qHTS in cells in absence of CPT; DT40 Tdp1-/- hTDP1 cells, no CPT, ATP luminescence, 48 h; Potency, µM (titrated, usually from 46.2 µM), for the others: at the top dose activity change, negative = growth inhibition, most hits filed as inhibitors; actives 15% (n = 420,000); AID 686978, 2013; further: potency means the concentration at half of the fitted maximal effect; nearly all actives have a fitted effect of over 55% in size
#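 Chicken DT40 Tdp1-/- cells stably complemented with human TDP1 were seeded at 400 cells/well with DMSO in place of 20 nM camptothecin. After compound pinning, cells grew at least 48 hr at 37 °C; viability read by CellTiter-Glo luminescence.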
# * = called active by the depositor; ? = inconclusive; / = not tested or not shown. Unless noted, the call rests on the fitted dose curve; in most records, active means well fitted curve in the direction sought with a large enough effect; inconclusive means small, poorly fitted or top-dose-only effect, or another doubt; inactive means no such curve, though single readings can be large; an effect the other way counts as inactive or inconclusive. On the % scale 0 is the no-effect control and ±100 the full control effect.
SMILES,Giardia kill,DT40 TDP1 CPT,ELG1 DNA repair,IL1B secr inh,TDP1 block,DT40 TDP1 no CPT
CSc1cccc(NC(=O)C2CCN(S(C)(=O)=O)CC2)c1,-12,-9%,17%,-12,8%,1%
CN(C)c1ccc(C(=O)Nc2sc(Nc3ccccc3)nc2C(N)=O)cc1,/,?,/,/,-3%,7.3µM*
COc1cccc(-c2nc(N(C)C)c3ccccc3n2)c1,/,3%,/,/,/,?
CCCC(=O)N1CCCC1(C)C(=O)NCCc1ccccn1 (stereo not given),/,-3%,/,20,/,6%
COCCNC(=O)c1cc2c(-c3ccc(Cl)cc3)nn(C)c2s1,-14,?,?,-12,0%,?
Cc1ccc(S(=O)(=O)Nc2ccc3nc(-c4cccc(Cl)c4)oc3c2)cc1,/,?,/,/,5%,?
CCCCOC(=O)c1ccc(NC(=O)CSc2nc3c(c(=O)[nH]2)CCCC3)cc1,/,?,/,/,3%,13µM*
CC1CCc2c(sc3nnn(Cc4ccccc4Cl)c(=O)c23)C1 (stereo not given),/,?,/,/,0%,21µM*
Cc1cc2ccccc2n2c(SCC(=O)N3CCc4ccccc4C3)nnc12,15,?,?,-5,0%,?
CC(C)(C)NC(=O)C(c1ccc(F)cc1)N(CC1CCCO1)C(=O)c1csnn1 (stereo not given),2,7%,18%,8,/,1%
O=C(NCCc1nc2ccccc2[nH]1)/C(=C/c1ccc(F)cc1)NC(=O)c1ccco1,-9,-2%,0%,-5,4%,-12%
CCc1cccc2nc3c(c([Si](C)(C)C)c12)Cn1c-3cccc1=O,/,/,/,/,3%,/
COCCCNC(=O)C1=CCN(S(=O)(=O)c2ccc(OC)cc2)CC1,-12,1%,0%,3,2%,29%
CCN1CCN(c2ccc(NC(=O)CCc3c(C)nc4c(-c5ccc(F)cc5)c(C)nn4c3C)cc2)CC1,-1,10µM*,?,?,0%,5.8µM*
CC(C)C[C@H]1CNC(=S)N1CC1CCCN1C[C@H](Cc1ccc(O)cc1)N1C[C@H](Cc2ccccc2)N(CC2CCCCCC2)C1=S (stereo not given in full),8,?,/,-28,/,21µM*
CN(C)CCCNC(=S)N(CCN(C)C)Cc1cc2cc3c(cc2[nH]c1=O)OCCO3,-1,23%,-17%,0,/,-2%
Brc1cccc(-c2nnc3sc(CNCc4ccco4)cn23)c1,40,?,?,-6,4%,?
CCCOc1ccc(/C=N/Nc2cc(N3CCOCC3)ncn2)c(O)c1,17,?,2.9µM*,103,/,10µM*
Cc1ccc(NS(=O)(=O)c2ccc3c(c2)CCN(C(=O)C(F)(F)F)C3)cc1C,/,/,/,/,0%,/
CCOc1cc(N2CCOCC2)c(OCC)cc1NC(=O)c1ccc(OC(C)C)cc1,-5,?,?,7,8%,21µM*
CCN1CC(CN(C)Cc2cn(-c3ccc(C)cc3)nc2-c2ccc(F)cc2)CC1=O (stereo not given),1,?,-9%,-21,3%,?
CCCCCCN1C[C@@H](O)[C@H](n2cc(COC(=O)c3ccccc3)nn2)C[C@@H]1c1ccc(OC)cc1,/,?,/,-2,/,?
CC(C(=O)NC(=O)NC1CCCCC1)N1CCN(C(c2ccccc2)c2ccccc2)CC1 (stereo not given),11,23µM*,?,3,1%,15µM*
O=C1Nc2ccccc2C1Cc1ccccc1 (stereo not given),-23,?,?,-8,/,-10%
O=S(=O)(c1ccccc1F)N1CCN(c2nc(-c3cccs3)nc3ccccc23)CC1,-7,?,/,/,1%,11µM*
SMILES,Giardia kill,DT40 TDP1 CPT,ELG1 DNA repair,IL1B secr inh,TDP1 block,DT40 TDP1 no CPT
C=CC[C@H](CC(=O)OC(C)(C)C)C(=O)OC[C@H]1CCCN1C(=O)[C@@H](CC=C)CC(=O)N(CCO)Cc1ccccc1,-16,18µM*,?,?,1%,21µM*
O=C(NCc1ccccc1)C1CCCN(c2ncnc3c2nc2n3CCCCC2)C1 (stereo not given),?,?,?,-15,2%,21µM*
CC(C)(C)OC(=O)N1CCC(c2c(C(=O)N3CCN(c4ccccc4F)CC3)cnn2C(C)(C)C)CC1,/,23µM*,/,/,0%,?
O=C(Nc1nc2ccc(SC(F)F)cc2s1)c1ccc(NS(=O)(=O)c2ccc(F)c(F)c2)cc1,-8,?,-23%,27,2%,?
CCN(CC)c1nc(N)c(C#N)c(CC#N)c1C#N,34,-24%,/,48,/,-19%
CCC1CCc2nc3sc(C(=O)Nc4cccc(F)c4)c(N)c3cc2C1 (stereo not given),/,3.3µM*,/,/,/,2.1µM*
O=C(Cn1cnc2ccccc21)Nc1cccc([N+](=O)[O-])c1,-4,?,?,4,6%,?
O=C(Nc1ccccc1O)C(c1ccccc1)c1ccccc1,-21,?,4.6µM*,-64*,/,7.3µM*
O=C(CN1CCC(n2nnc3cc(F)ccc32)CC1)Nc1ccccc1N1CCOCC1,24,16µM*,?,-19,7%,18µM*
Cc1nc2c(OCCOc3ccccc3)cccn2c1N(C)C(=O)CCC1CCCC1,/,?,/,146,/,?
CCOC(=O)c1ccc(N2C(=O)C=CC2=O)cc1,-17,0.82µM*,-1%,-89*,7%,1µM*
O=C(N/C(=C\c1ccco1)C(=O)N1CCCC(CO)C1)c1ccccc1 (stereo not given),0,10%,0%,14,/,7%
CC1=NN(c2ccccc2C(=O)O)C(=O)C1N=Nc1ccccc1 (stereo not given),-2,13µM*,3%,17,/,21µM*
CCc1nc2ccc(C(=O)NCc3ccc(OC)cc3)cn2c1N(CCC(C)C)CCN(C)C,/,?,/,-15,/,16µM*
CCOC(=O)C1(Cc2ccccc2C(F)(F)F)CCN(Cc2ccc(COC)o2)CC1,5,9.2µM*,?,?,/,8.2µM*
OC(COc1cccc2ccccc12)CN1CCCC1 (stereo not given),-8,2%,4%,-9,-8%,-5%
CCc1nc2ccc(C(=O)NCCC(C)C)cn2c1N(CC)CCOC,/,?,/,40,/,21µM*
Cc1ccc(NC(=S)NNC(=O)c2ccco2)cc1,-18,-2%,?,-6,0%,-4%

# Compound activity as filed in PubChem.
